Measured values published in PubChem BioAssay AID778 (Sanford-Burnham Center for Chemical Genomics, 2007).
The campaign covered roughly 96,000 compounds. About 20,000 (21%) were called active.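 The calls were made as follows: active = CYP2C19 inhibition above a set limit at 5 µM in the primary screen (cut at about 50% in these data); inactive = the rest.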 A selection follows.

molecular target: Cytochrome P450 2C19 (Homo sapiens) (UniProt P33261); test: blockers of cytochrome P450 2C19 activity – biochemical, luminescence, ADME assay, primary screen (AID 778); settings: CYP2C19 Supersomes, luciferin-H EGE luminescence, 30 min; at 5 µM; active compounds read high;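 also: plate controls were negative control wells for no effect and 2.5 mM tranylcypromine positive control for full effect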
Sequence (P33261 whole entry, looked up): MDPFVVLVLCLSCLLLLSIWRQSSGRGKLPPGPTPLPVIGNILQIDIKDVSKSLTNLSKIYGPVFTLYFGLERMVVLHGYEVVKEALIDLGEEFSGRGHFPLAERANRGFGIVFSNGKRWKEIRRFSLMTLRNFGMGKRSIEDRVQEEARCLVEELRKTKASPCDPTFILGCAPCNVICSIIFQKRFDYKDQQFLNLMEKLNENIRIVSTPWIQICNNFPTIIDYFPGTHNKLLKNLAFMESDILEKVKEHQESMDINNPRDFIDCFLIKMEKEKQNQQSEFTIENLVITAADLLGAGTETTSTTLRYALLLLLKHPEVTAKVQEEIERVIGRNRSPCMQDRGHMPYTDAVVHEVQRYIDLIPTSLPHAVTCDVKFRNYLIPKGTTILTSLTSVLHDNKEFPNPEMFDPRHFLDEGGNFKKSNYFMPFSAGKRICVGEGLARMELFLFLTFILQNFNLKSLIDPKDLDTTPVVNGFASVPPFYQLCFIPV

inhibition, active:
CSc1ccc(/C=N\NC(=O)COc2ccc(Cl)cc2Br)cc1 76.4%
Cc1cc(C)cc(N(CC(=O)NCC2CCCO2)S(=O)(=O)c2c(C)noc2C)c1 (centres undefined) 82.9%
Cc1nc2nc3c(cn2n1)C(=O)CC(c1ccccc1)C3 (centres undefined) 99.6%
Cc1ccc(C)n1-c1ccncc1 56.5%
COc1ccc(-c2nnn(Cc3nc(N)nc(N4CCCCC4)n3)n2)cc1 65.2%
Cc1ccc(C(=O)/C=C/c2c(C)nn(-c3ccccc3)c2Cl)cc1 76.2%
Oc1c(C(c2ccco2)N2CCC3(CC2)OCCO3)sc2ncnn12 (centres undefined) 68.4%
CC(CCc1ccccc1)NC(=O)c1ccc(Br)o1 (centres undefined) 57.2%
O=C(NCc1ccccc1)[C@@H]1CSC2c3ccccc3C(=O)N21 (some centres undefined) 81.2%
c1ccc2c(CSCc3nc4ccccc4[nH]3)cccc2c1 89.3%
COc1ccc(C2C(C#N)=C(N)Oc3n[nH]c(C)c32)cc1CN1CCN(c2ccc(F)cc2)CC1 (centres undefined) 70.4%
Clc1ccc(-c2nnc(-c3ccccc3)nc2N2CCSCC2)cc1 72%

inhibition, inactive:
COc1ccc(N2C(=O)CC(N3CCC(C(N)=O)CC3)C2=O)cc1 (centres undefined) -28.9%
CC1(C)CC(=O)C2=C(C1)NCN(CCCN1CCOCC1)C2 -0.8%
COC(=O)c1cc(OC)c(OC)cc1NC(=O)CSc1ccc(C)cc1 29.5%
COc1ccc(C(=O)CSc2n[nH]c(N)n2)cc1 4.5%
CCOC(=O)N1CCC(C(N)=O)CC1 5.4%
COc1ccc(-n2nc(C(=O)NCC(=O)Nc3cccc(C)n3)c3ccccc3c2=O)cc1 -1.3%
CCOC(=O)C1CCN(C(=O)Cc2c(C(=O)O)[nH]c3ccccc23)CC1 2.6%
CCC(=O)NNc1cc(=O)c2c(=O)n(C)c(=O)n(C)c2[nH]1 11.1%
COCCNC(=O)CN(C(=O)CCC(=O)Nc1cc(C)on1)c1ccc(C)cc1C 11.8%
C=CCc1cccc2cc(C(=O)N3CCN(C(=O)OCC)CC3)c(=O)oc12 -8%
Cc1cc(C)nc(N2C(=O)CC(Cc3ccccc3)C2=O)n1 (centres undefined) 15.5%
CCN1CCN(C(=O)c2ccccc2N(C)S(=O)(=O)c2ccc(C)cc2)CC1 -7.6%
Cc1ccc(N2CCN(/N=C/c3cccs3)CC2)cc1 35.3%
COC(=O)C1C(=O)NCC1c1ccc(C)cc1 (centres undefined) 10.9%
Clc1ccc(Nc2nc(-c3cccs3)cs2)nc1 0.8%
COc1ccccc1CNC(=O)C1CCN(S(C)(=O)=O)CC1 2.2%
CCCCNc1nc2c(c(=O)[nH]c(=O)n2C)n1CCOc1ccccc1 28.9%
CC1CN(C2CCCCC2)c2nc3c(c(=O)n(C)c(=O)n3C)n2C1 (centres undefined) 29.5%
CS(=O)(=O)N(CC(=O)N1CCN(Cc2ccccc2)CC1)c1ccc2c(c1)OCCO2 17.4%
CN(C)c1ccc(-n2cccc2/C=C2/SC(=Nc3ccc(F)cc3)NC2=O)cc1 2.9%
CCc1ccc(N(CC)c2ncnc3nc[nH]c23)cc1 14.9%
Nn1c(SCC(=O)NC2CCCC2)nnc1-c1ccccc1F 21.3%
CCN(CC)CCNC(=O)CCCCCn1c(=O)[nH]c2cc(C(=O)OC)ccc2c1=O 0%
Cc1n[nH]c(C)c1S(=O)(=O)N1CCCC(C(=O)NCC2COc3ccccc3O2)C1 (centres undefined) 15.3%
O=C(CN1C(=O)c2ccccc2S1(=O)=O)N1CCc2ccccc21 -7.4%
Cc1ccc(S(=O)(=O)n2cnc3ccccc32)c(C)c1 4.5%
CCOc1ccc(OCc2ccc(C(=O)Nc3cccc(C)n3)o2)cc1 35.8%
CNC(=O)Nc1cc(C(C)(C)C)no1 32.3%
O=C(NCc1ccco1)c1sc2cccc(F)c2c1Cl -8.9%
COc1ccc(S(=O)(=O)N2CCOCC2)cc1C(=O)Nc1nc2ccccc2s1 0.4%
O=C(CC12CC3CC(CC(C3)C1)C2)Nc1ccc2c(c1)COC2=O 12.8%
Cc1noc(C)c1CSCC(=O)Nc1nc2ccc(Oc3ccccc3)cc2s1 40.8%
CCOC(=O)c1ccc(N2C(=O)CC(Sc3nc(O)c(CC)c(=O)[nH]3)C2=O)cc1 (centres undefined) -1%
N#Cc1ccc(OCCN2C(=O)NC3(CCSC3)C2=O)cc1 (centres undefined) -8.7%
COc1ccc(CN2CN(C(C)C)CSC2=S)cc1 8.5%
CCOC(=O)C1CCc2nc3ccccc3c(=O)n21 (centres undefined) 17.8%
Cc1ccc(C(=O)c2c(NC(=O)c3ccncc3)sc3c2CCCC3)cc1 28.7%
CC(=O)Nc1cccc(Oc2cc(C#N)c(C#N)cc2N2CCOCC2)c1 5.2%
O=C(Nc1ccc2nc3n(c(=O)c2c1)CCCCC3)c1ccccc1Cl 13.1%
Nc1ccc(Nc2ccccc2)cc1 36.6%
CC(C)n1c(SCC(=O)Nc2ccccc2N2CCCCC2)nc2c1c(=O)n(C)c(=O)n2C 40.4%
CCc1cccc2c(C=C(C#N)C#N)cn(CC(=O)N3CCCCC3)c12 -0.7%
CCOc1ccc(NC(=O)N(CC(C)C)CC(C)C)cc1 11.8%
Cc1ccc(S(=O)(=O)NCC(=O)OCC(=O)N2CCc3ccccc32)cc1 -3.8%
O=C(NCC1CCC(C(=O)O)CC1)OCc1ccccc1 (centres undefined) 2.9%
CN(C)/C=C1/C(=O)Nc2ccccc21 -9.6%
CC(C)C(=O)Nc1cccc(C(=O)Nc2ccc3c(c2)OCO3)c1 30.7%
CCOc1cccc(-c2nnc3sc(COc4ccc(OC)cc4)nn23)c1 19.8%
Cc1nc2nc(C)c(CCC(=O)N3CCN(c4ccccc4)CC3)c(C)n2n1 7.2%
O/N=C(\c1ccc2c(c1)OCCO2)C1CCCCC1 49.8%
C=C(Br)CN1CCN(CC(=C)Br)CC1 9.1%
COc1ccccc1NC(=S)NC(=O)C(C)C 16.5%
